PGK inhibitor – T. brucei PGK inhibition; P07378; AID 602233; PGK/GAPDH coupled, Kinase-Glo luminescence, 60 min; Potency, µM (top dose mostly 57.5 µM), actives largely listed as inhibitors; 380,000 tested, 0.043% active; further: nearly all actives have a fitted effect of over 60% in size
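Luminescent ATP detection (Kinase-Glo Plus) follows a 60-minute room-temperature incubation, with wells lacking PGK as controls. Buffer: 100 mM TEA (pH 7.6), 5 mM MgCl2, 0.01% Tween-20. Coupling enzyme GAPDH (100 nM final) supplies unstable 1,3-BPG in-well.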
Anesthetic bind – candidate novel general anesthetic via apoferritin binding | AID 485281 | apoferritin/1-aminoanthracene competitive binding, fluorescence | Potency, µM (doses to about 77.5 µM), actives largely listed as inhibitors | 350,000 tested, 0.074% active | P02791; further: nearly all actives have a fitted effect of over 20% in size
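Concentration-response curves derived by four-parameter Hill fitting of normalized fluorescence, where compounds displaced 1-AMA from 10 uM horse apoferritin following a brief 10 min room-temperature incubation; propofol titration acted as positive control.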
FEN1 inh-1 – blocks human flap endonuclease 1; P39748; Recombinant FEN1 flap cleavage, fluorescence, 15 min; Potency, µM (doses to about 114 µM), actives largely listed as inhibitors; 390,000 tested, 0.35% active; AID 588795; further: nearly all actives have a fitted effect of over 65% in size
Target sequence (P39748 whole entry, looked up): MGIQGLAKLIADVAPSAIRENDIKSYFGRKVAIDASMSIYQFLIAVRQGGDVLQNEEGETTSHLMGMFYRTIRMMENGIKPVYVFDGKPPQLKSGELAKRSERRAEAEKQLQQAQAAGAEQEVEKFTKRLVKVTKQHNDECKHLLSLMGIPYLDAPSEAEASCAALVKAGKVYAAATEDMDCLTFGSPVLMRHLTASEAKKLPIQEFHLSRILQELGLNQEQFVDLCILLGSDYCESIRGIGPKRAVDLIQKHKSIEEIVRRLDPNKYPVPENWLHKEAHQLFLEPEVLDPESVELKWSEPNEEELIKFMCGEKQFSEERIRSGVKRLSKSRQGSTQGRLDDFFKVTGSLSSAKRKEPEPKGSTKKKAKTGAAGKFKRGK
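FEN1 at 10 nM, compound pretreatment for 15 min (room temperature), 50 nM final substrate to initiate; endpoint reads at 0 and 15 min; DMSO-only plates used as vehicle background.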
BCR signal inh – inhibitors of chronic active B-cell receptor signaling. Potency, µM (series often up to 46.1 µM), actives largely listed as inhibitors. ABC-DLBCL IkBa-CBG/CBR reporter, luminescence ratio, 4 h. AID 493014. 340,000 tested, 0.05% active; active means well fitted inhibition curve with a large enough effect in the signal ratio, with a control signal flat, not every such curve was filed as active; inconclusive means small, poorly fitted or top-dose-only effect, or effect the other way, or a change in a side signal; the % refers to the signal ratio
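Doxycycline induced both beetle luciferases in TMD8 lymphoma cells; IKK-driven degradation limits the IkappaBalpha-fused green signal, while red luminescence normalises for cell number and nonspecific effects. Compounds tested up to 46 uM, 4 hrs.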
Pin1 inhibitor – inhibitors of human Pin1 | Q13526 | Pin1 FP peptide displacement, HiFluor488, 10 min | Potency, µM (doses to about 115 µM), usual class: inhibitors | 390,000 tested, 0.009% active | AID 504891; active means well fitted inhibition curve with a large enough effect in the polarisation, with a control signal flat, not every such curve was filed as active; inconclusive means small, poorly fitted or top-dose-only effect, or effect the other way, or a change in a side signal; inactive means no such curve, though single readings can be large or run the other way; the % refers to the polarisation
B2AR arrestin – recruits beta-arrestin to the human beta2-adrenergic receptor | P07550 | beta-arrestin recruitment to beta2AR, cell-based reporter | Potency, µM (top dose mostly 46.1 µM), hits mostly activators | 330,000 tested, 0.02% active | AID 492947; further: nearly all actives have a fitted effect of over 65% in size
FEN1 inh-2 – FEN1 inhibition, cherry-pick retest; shares compounds with FEN1 inh-1; FEN1 flap cleavage, TAMRA/BHQ2 fluorogenic DNA substrate; Potency, µM, actives largely listed as inhibitors; 880 tested, 79% active; further: nearly all actives have a fitted effect of over 60% in size
A number is an active result; . = inactive; ? = inconclusive; / = no result shown; ! = a repeat was not active. In the library only some 0.45% were active in any assay of this set; here they are far more common. Unless noted, the call rests on the fitted dose curve; in most records, active means well fitted curve in the direction sought with a large enough effect; inconclusive means small, poorly fitted or top-dose-only effect, or another doubt; inactive means no such curve, though single readings can be large; an effect the other way counts as inactive or inconclusive.

SMILES	PGK inhibitor	Anesthetic bind	FEN1 inh-1	BCR signal inh	Pin1 inhibitor	B2AR arrestin	FEN1 inh-2
CCOc1ccc(N2C(=O)NC(=O)/C(=C\c3cc(OC)c(OC)cc3[N+](=O)[O-])C2=O)cc1	.	.	.	.	?	.	/
Cc1cn([C@H]2C[C@H](O)[C@@H](CO)O2)c(=O)[nH]c1=O	/	.	/	/	/	/	/
N[C@@H](Cc1cc(I)c(O)c(I)c1)C(=O)O	.	.	7.9µM	.	.	.	60
CCN1C(=O)NC(=O)/C(=C/c2cc(C)n(-c3sc(C)c(C)c3C#N)c2C)C1=O	.	.	?	.	?	.	/
COc1cc2c(cc1OC)-c1c3c(cc4c1[C@@H](C2)N(C)CC4)OCO3	.	.	2.5µM	.	.	.	34
Cc1ccc(N2C(=O)NC(=O)/C(=C\c3cc(C)n(-c4sc5c(c4C#N)CCCC5)c3C)C2=O)cc1	.	.	?	?	?	.	76
CCOc1cccc(N2C(=O)/C(=C/c3ccco3)C(=O)NC2=S)c1	?	.	22µM	.	.	.	43
COc1ccccc1/C=C1\C(=O)NC(=S)N(c2ccccc2)C1=O	.	.	.	.	.	.	/
COc1ccc(CN2C(=O)NC(=O)/C(=C\c3ccco3)C2=O)cc1	?	.	28µM	.	.	.	76
O=[N+]([O-])c1cc(Cl)c2cccnc2c1O	.	.	.	11µM	.	.	/
COc1cccc(N2C(=O)NC(=O)/C(=C/c3ccc([N+](=O)[O-])s3)C2=O)c1	.	.	40µM	.	?	.	15
Cc1ccc(/C=C2/C(=O)NC(=O)N(CCc3ccc(F)cc3)C2=O)o1	.	.	.	.	.	.	/
CC1=C/C(=C(\c2cc(C)c(O)c(Br)c2)c2ccccc2S(=O)(=O)O)C=C(Br)C1=O	?	?	?	?	?	.	/
O=C(O)c1cc[c]([Hg][Cl])cc1	.	/	25µM	?	.	.	/
CN(C)[C@@H]1C(=O)C(C(N)=O)=C(O)[C@@]2(O)C(=O)C3=C(O)c4c(O)cccc4[C@@](C)(O)[C@H]3[C@H](O)[C@@H]12	?	.	11µM!	?	?	.	76
COc1ccc(C(=O)CSc2nnc(CNC(=O)c3ccc(S(=O)(=O)N(C)C)cc3)o2)cc1	.	?	.	.	.	.	/
O=C1NC(=S)N(c2ccccc2)C(=O)/C1=C/c1ccco1	7.9µM	.	8.9µM	.	?	.	17
CC1Cc2ccccc2N1C(=O)COC(=O)c1ccc(Cl)nc1 (stereo not drawn)	.	?	.	.	.	.	/
Cc1cc(/C=C2\C(=O)NC(=O)N(c3ccc(Br)cc3)C2=O)c(C)n1-c1cc(C(=O)O)cc(C(=O)O)c1	14µM	.	?	.	?	.	?
COc1cccc(NC(=O)C2CCC(CNS(=O)(=O)c3ccc4c(c3)CC(C)N4C(C)=O)CC2)c1 (stereo not drawn)	.	.	.	?	.	.	/
O=C1NC(=O)N(CCc2ccc(F)cc2)C(=O)/C1=C/c1ccco1	?	.	?	.	.	.	76
COc1ccccc1N1C(=O)NC(=O)/C(=C/c2ccc([N+](=O)[O-])s2)C1=O	.	.	45µM	.	/	.	11
COc1ccc(N2C(=O)NC(=O)/C(=C/c3ccc([N+](=O)[O-])s3)C2=O)cc1	?	.	?	.	?	.	19
c1ccc2c(c1)[IH]c1ccccc1-2	.	/	50µM	/	.	/	/
CCN(CC)C(=O)Cn1c(=O)oc2ccccc21	.	.	.	?	.	.	/
Cc1nn2c(=O)cc(N3CCNCC3)nc2s1	/	/	/	/	.	/	/
COc1ccc(N2C(=O)NC(=O)/C(=C\c3ccc([N+](=O)[O-])s3)C2=O)cc1	.	.	?	.	?	.	9.5
COc1ccc(N2CC(C(=O)NCc3ccco3)CC2=O)cc1 (stereo not drawn)	.	.	.	.	?	.	/
Cc1o[nH]c(=O)c1C[C@@H](N)C(=O)O	/	.	.	/	.	/	/

Screening data (PubChem BioAssay)
